Laboratory results from PubChem BioAssay (NCI).
The panel holds about 83,000 compounds, 20% with a hit somewhere; the sample as a whole holds those more often.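 48-hour exposure, single concentration, 96-well plates; percent growth endpoint where 0 means no net growth. Active: below 10.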 Values without a mark were called inactive. Active and inactive are the calls of the source.

These compounds were tested on NCI-H226 lung (assay: NCI-60 one-dose screen, 48 h (100 = growth as untreated, 0 = no growth, -100 = all killed)). Settings: 10 µM unless noted.

Structure (SMILES) | growth
COc1cccc(/C=C/C(=O)c2cc3c(N)c(C(=O)Nc4cccc(Cl)c4C)sc3nc2C)c1 | -23.6% (active)
O=C(CBr)CN1C(=O)c2ccccc2C1=O | 98.7%
C=C(CN1CC=CCC1)[C@@H]1CC[C@]2(CO)CC[C@]3(C)[C@H](CC[C@@H]4[C@@]5(C)CC[C@H](O)C(C)(C)[C@@H]5CC[C@]43C)[C@@H]12 | 97.4%
N=C(N)c1ccc(-c2ccc(-c3ccc(Cl)cc3)o2)o1 | 82.7%
CC(O)c1ncc(/C=C2\SC(=S)N(Cc3ccccc3)C2=O)s1 (stereo not given) | 97.2%
O=C(/C=C\c1ccco1)/C=C/c1ccco1 | 98.6%
CCCCNC1=C(OCC)C(=O)c2ccccc2C1=O | 105%
C#CC#CC#CC#CC#CC#CC#CC#CC[C@H]1OC[C@H](COC(=O)O[C@@H](C(=O)O[C@H]2C[C@@]3(O)[C@@H](OC(=O)c4ccccc4)[C@@H]4[C@]5(OC(C)=O)CO[C@@H]5C[C@H](O)[C@@]4(C)C(=O)[C@H](OC(C)=O)C(=C2C)C3(C)C)[C@@H](NC(=O)c2ccccc2)c2ccccc2)O1 | 54.5%
CCn1c2ccc(O)cc2c2c(C)c3c[n+](C(C)C)ccc3c(C)c21 | 66.8%
C=CCOC(=O)C1=C(C)NC(=O)NC1c1c(Cl)n(C)c2ccccc12 (stereo not given) | 97.8%
